# The supplement of paper PMC12067093, “Discovery and optimisation of a covalent ligand for TRIM25 and its application to targeted protein ubiquitination” (Chemical Science, 2025)
# The full data set covers some 21,000 targets. This sample favours those with the largest changes.
# Compound: CC1Cc2ccccc2N1C(=O)C1CCCN(C1)C(=O)CCl (mixture of isomers) [TRIM25 ligand 11 (diastereomer mixture)]
# Experiment: probe-labelled cysteine peptide fold change vs DMSO (competition) (log2 fold change); higher = less target engagement (more negative = stronger competition)
# Settings: THP-1, incubation time: 4 h
# 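Also: competitive chemoproteomic profiling in live THP-1 cells with an iodoacetamide desthiobiotin (IA-DTB) probe, comparing probe-labelled peptide intensities in compound-treated cells against DMSO-treated controls.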
# Chain of UniProt Q8IZH2 (Q8IZH2 whole entry, looked up): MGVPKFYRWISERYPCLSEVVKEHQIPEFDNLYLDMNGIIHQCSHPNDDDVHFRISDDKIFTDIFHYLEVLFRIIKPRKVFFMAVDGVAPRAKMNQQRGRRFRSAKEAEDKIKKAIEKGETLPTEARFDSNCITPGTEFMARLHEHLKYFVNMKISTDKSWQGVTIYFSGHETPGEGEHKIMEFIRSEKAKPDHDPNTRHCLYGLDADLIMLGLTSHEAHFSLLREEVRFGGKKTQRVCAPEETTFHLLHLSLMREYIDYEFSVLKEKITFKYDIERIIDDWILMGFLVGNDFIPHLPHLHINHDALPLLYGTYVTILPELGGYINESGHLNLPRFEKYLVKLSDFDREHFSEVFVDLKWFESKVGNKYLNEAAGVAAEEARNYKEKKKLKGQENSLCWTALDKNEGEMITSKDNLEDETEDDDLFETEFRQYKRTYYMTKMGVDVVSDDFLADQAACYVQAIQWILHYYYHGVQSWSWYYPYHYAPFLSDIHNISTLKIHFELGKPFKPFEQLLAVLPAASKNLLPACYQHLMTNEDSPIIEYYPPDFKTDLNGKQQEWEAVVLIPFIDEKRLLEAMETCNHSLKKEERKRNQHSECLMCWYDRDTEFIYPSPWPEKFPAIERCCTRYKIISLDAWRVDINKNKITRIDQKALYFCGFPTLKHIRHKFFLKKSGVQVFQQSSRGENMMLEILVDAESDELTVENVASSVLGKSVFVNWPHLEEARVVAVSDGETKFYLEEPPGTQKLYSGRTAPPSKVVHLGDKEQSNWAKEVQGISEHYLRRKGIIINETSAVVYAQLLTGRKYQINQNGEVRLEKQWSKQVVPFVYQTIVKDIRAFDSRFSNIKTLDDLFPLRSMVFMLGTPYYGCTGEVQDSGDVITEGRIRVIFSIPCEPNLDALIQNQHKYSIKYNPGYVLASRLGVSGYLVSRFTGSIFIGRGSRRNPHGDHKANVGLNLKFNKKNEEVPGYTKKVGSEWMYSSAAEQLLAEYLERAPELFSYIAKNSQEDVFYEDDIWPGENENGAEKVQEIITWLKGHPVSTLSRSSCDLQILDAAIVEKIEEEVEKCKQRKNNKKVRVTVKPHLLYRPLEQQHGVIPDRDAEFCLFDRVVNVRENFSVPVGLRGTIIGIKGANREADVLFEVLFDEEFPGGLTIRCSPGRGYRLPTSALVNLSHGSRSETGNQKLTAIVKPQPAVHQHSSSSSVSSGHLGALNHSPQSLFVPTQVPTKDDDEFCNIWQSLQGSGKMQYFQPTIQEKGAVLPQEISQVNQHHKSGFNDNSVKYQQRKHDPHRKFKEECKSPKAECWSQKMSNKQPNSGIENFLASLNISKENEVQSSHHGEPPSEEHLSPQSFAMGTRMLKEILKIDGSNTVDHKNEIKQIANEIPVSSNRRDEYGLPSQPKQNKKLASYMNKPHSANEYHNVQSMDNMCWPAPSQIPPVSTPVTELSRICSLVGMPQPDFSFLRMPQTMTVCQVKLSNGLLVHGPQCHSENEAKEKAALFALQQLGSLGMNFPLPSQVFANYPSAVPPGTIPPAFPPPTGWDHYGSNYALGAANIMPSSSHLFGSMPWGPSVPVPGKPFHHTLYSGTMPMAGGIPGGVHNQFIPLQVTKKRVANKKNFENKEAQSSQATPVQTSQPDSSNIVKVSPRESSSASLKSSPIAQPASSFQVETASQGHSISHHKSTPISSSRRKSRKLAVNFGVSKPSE
# Chain of UniProt Q8N1G0 (Q8N1G0 whole entry, looked up): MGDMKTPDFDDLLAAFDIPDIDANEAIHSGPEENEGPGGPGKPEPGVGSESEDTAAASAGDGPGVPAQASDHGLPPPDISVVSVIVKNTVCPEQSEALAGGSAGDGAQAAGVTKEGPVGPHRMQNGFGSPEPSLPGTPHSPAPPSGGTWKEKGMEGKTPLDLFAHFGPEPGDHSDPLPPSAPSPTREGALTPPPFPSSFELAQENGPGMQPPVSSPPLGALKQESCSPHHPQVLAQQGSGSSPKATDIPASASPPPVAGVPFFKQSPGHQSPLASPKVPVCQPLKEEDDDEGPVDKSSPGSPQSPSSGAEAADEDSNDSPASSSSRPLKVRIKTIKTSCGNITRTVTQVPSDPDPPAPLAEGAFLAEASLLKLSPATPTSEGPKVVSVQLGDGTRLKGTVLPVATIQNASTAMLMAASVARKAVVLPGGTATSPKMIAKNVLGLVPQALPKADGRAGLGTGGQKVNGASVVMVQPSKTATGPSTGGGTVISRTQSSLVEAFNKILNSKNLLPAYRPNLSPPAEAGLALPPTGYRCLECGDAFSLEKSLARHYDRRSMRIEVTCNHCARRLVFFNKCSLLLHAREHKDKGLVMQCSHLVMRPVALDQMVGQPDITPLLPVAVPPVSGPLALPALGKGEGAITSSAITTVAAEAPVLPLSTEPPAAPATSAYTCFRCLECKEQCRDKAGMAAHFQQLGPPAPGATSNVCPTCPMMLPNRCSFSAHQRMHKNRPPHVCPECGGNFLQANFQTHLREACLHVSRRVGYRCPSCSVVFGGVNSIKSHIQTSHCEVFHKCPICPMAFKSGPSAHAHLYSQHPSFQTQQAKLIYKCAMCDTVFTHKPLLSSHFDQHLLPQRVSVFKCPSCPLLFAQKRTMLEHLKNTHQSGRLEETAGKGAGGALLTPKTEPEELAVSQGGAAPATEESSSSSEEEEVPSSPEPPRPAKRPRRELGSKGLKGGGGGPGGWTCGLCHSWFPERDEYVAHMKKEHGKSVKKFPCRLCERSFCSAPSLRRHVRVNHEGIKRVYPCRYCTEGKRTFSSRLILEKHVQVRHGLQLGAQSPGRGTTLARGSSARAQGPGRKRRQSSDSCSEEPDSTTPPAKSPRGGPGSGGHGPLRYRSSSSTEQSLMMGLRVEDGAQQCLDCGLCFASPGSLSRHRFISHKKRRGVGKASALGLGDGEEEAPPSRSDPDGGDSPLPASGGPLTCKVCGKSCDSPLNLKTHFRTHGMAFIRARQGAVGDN
# Chain of UniProt Q5T4F4 (Q5T4F4 whole entry): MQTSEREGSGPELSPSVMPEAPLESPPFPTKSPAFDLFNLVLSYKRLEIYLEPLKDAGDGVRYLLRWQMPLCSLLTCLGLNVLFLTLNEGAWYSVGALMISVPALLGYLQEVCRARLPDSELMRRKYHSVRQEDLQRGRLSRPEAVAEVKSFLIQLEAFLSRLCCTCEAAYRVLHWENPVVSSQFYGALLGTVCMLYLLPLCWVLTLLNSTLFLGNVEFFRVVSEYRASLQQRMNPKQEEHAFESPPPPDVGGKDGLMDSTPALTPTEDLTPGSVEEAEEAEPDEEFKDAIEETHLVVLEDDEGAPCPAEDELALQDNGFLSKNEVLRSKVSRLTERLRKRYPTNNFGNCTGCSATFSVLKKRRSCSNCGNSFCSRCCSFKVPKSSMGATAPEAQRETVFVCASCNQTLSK
# Chain of UniProt Q8TCF1 (Q8TCF1 whole entry, looked up): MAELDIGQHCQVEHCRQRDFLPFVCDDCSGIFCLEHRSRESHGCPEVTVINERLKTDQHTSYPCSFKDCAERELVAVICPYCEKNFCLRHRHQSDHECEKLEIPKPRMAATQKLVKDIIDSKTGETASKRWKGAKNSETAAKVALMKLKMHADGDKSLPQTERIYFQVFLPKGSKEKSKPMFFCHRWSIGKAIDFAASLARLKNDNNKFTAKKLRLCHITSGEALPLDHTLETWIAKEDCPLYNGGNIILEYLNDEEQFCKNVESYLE
# Chain of UniProt Q9H0D6 (Q9H0D6 whole entry, looked up): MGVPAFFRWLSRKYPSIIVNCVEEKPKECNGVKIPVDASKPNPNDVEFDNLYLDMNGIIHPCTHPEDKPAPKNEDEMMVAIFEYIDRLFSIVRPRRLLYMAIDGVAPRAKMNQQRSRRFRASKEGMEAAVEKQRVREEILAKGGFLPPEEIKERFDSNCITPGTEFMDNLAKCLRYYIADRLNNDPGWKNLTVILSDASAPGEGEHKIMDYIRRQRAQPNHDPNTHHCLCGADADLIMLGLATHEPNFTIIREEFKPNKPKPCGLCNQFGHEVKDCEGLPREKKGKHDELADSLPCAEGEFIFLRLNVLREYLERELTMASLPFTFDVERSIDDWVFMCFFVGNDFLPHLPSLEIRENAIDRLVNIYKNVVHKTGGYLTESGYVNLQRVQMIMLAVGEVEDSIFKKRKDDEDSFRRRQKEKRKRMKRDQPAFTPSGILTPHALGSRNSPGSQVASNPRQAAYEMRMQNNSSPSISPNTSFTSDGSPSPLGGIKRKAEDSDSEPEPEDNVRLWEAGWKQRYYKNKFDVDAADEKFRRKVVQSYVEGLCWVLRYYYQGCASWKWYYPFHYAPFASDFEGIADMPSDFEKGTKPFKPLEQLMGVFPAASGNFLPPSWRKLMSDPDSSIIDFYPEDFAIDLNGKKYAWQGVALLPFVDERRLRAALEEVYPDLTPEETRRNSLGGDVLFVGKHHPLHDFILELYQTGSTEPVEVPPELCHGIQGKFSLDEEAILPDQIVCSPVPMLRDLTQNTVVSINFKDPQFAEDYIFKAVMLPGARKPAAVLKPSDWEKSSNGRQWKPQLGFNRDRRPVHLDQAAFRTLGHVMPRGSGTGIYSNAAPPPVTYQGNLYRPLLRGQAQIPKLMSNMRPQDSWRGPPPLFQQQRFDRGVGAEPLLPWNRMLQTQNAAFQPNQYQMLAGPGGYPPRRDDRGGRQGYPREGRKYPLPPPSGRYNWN
# Chain of UniProt Q9NUD5 (Q9NUD5 whole entry, looked up): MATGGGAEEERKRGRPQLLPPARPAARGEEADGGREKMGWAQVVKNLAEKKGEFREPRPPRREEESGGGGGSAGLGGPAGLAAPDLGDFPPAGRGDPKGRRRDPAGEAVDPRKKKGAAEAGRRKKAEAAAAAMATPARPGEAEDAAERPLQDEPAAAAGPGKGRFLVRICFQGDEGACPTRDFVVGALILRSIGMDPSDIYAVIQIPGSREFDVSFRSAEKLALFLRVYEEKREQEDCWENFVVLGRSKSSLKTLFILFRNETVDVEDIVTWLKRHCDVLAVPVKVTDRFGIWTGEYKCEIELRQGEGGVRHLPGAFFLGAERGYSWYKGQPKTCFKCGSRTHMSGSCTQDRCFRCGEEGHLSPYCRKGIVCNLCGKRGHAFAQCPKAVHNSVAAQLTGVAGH
Target,probe-labelled cysteine peptide fold change (10 µM),probe-labelled cysteine peptide fold change (50 µM)
ZNFX1_Q9P2E3_1416_CGHVEGLLYGGLLVK (UniProt Q9P2E3),-0.0464,-0.153
ZNF280D_Q6N043_323_CFSCLK (UniProt Q6N043),0.0838,0.233
ZW10_O43264_568_LAPILCDGTATFVDLVPGFR (UniProt O43264),0.117,0.00333
ZFYVE27_Q5T4F4_353_RYPTNNFGNCTGCSATFSVLK (UniProt Q5T4F4),-0.247,-0.0647
ZFAND1_Q8TCF1_64_LKTDQHTSYPCSFK (UniProt Q8TCF1),-0.0624,-0.388
XRN2_Q9H0D6_736_FSLDEEAILPDQIVCSPVPMLR (UniProt Q9H0D6),0.234,0.0197
ZNF417_Q8TAU3_56_DVMLENLALISSLGCWCGSK<|>ZNF587_Q96SQ5_56_DVMLENLALISSLGCWCGSK (UniProt Q96SQ5+Q8TAU3),0.112,0.104
ZNF687_Q8N1G0_576_CSLLLHAR (UniProt Q8N1G0),0.101,0.0491
ZCCHC3_Q9NUD5_238_REQEDCWENFVVLGR (UniProt Q9NUD5),0.192,0.112
ZW10_O43264_650_LGIVWQDVLPVNIYCK (UniProt O43264),0.0783,0.0695
XRN1_Q8IZH2_16_YPCLSEVVK (UniProt Q8IZH2),0.0639,0.0149
YES1_P07947_42_YRPENTPEPVSTSVSHYGAEPTTVSPCPSSSAK (UniProt P07947),-0.0245,-0.239
ZNF316_A6NFI3_861_CADCGR (UniProt A6NFI3),0.139,0.163
